Experimental data reported in paper PMC4336329 (PLoS ONE, 2015).
In all, about 310,000 compounds went through this assay and about 14,000 (4.5%) showed an effect of 50% or more. The effect is printed as a negative number. This is one part of a sample in which strong results are shown more often than they occur.

What follows are compounds tested against human ether-à-go-go-related gene (hERG) potassium channel (human, UniProt Q12809) (assay: primary screen, population patch clamp on CHO cells stably expressing hERG; higher = less effect of the substance).
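Also: peak tail current of the secondary pulse compared with the same well before compound.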

Sequence of human ether-à-go-go-related gene (hERG) potassium channel (Q12809 whole entry, looked up): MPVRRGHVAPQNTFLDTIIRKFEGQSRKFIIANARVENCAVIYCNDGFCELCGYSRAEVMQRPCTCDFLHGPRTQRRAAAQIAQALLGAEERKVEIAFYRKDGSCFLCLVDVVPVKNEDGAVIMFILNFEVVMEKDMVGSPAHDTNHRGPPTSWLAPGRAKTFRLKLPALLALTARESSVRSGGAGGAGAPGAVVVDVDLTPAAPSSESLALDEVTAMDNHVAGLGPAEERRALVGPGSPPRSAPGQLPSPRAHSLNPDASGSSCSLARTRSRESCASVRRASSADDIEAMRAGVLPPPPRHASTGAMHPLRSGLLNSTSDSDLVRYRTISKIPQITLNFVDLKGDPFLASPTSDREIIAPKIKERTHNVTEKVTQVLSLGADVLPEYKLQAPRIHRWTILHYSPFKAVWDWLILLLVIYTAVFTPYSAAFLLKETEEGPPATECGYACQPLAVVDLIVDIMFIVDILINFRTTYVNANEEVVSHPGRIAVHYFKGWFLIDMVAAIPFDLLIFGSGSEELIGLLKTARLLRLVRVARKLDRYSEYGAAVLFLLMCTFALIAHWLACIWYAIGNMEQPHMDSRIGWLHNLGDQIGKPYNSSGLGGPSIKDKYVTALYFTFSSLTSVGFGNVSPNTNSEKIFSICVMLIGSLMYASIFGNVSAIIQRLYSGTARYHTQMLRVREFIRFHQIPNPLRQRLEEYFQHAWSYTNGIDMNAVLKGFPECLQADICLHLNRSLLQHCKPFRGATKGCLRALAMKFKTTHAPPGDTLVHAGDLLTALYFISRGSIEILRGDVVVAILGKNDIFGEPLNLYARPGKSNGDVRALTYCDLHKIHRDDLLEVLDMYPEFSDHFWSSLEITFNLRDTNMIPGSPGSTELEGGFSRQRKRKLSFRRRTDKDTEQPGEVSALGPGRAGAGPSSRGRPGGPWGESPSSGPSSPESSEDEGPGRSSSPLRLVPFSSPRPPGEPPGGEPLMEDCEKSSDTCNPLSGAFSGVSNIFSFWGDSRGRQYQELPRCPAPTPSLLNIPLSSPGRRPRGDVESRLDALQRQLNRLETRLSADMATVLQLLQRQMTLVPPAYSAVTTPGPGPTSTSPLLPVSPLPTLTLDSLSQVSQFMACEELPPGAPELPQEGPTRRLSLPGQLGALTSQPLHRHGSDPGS

| SMILES | hERG current change (%, negative = inhibition) at 10uM [%] |
| --- | --- |
| COc1ccc(-c2csc(NC(=O)c3ccc(S(=O)(=O)N4CCc5ccccc5C4)cc3)n2)c(OC)c1 | 23 |
| O=C(c1ccc(Cl)cc1)C1CCCN(C(=O)c2csnn2)C1 (stereo not shown) | 0.734 |
| COc1ccc(CCNc2nc(C)cc(C)n2)cc1OC.Cl | 17.4 |
| COc1ccccc1N1CCN(C(=O)Nc2cccc(Cl)c2)CC1 | -28.2 |
| COc1ccc(CNC(=O)CN(Cc2cccs2)C(=O)CCC(=O)Nc2ccccn2)cc1 | -41.1 |
| CCOc1cc2[nH]c(=O)n(CCCC(=O)NCc3ccc(OC)cc3)c(=O)c2cc1OCC | 8.71 |
| Cc1cc(C)nc(-n2nc(C)cc2NC(=O)CN2CCCC(C)C2)n1 (stereo not shown) | -56 |
| CCn1c(SCC(=O)Nc2cc(S(=O)(=O)N3CCOCC3)ccc2OC)nnc1-c1ccncc1 | 13.8 |
| CCn1c(=N)n(CC(O)c2cccs2)c2ccccc21.Cl (stereo not shown) | -60.4 |
| O=C(CCc1nc(-c2ccccc2)no1)NC1CCCCCC1 | 1.28 |
| Cc1ccc(NC(=O)C2CCCN(C(=O)c3ccc(Cl)cc3)C2)c(C)c1 (stereo not shown) | -59 |
| O=C(COC(=O)C1(c2ccccc2F)CCCC1)NCc1ccc2c(c1)OCO2 | -6.33 |
| Cn1c(=O)c2c(nc(SCC(=O)NCC3CCCO3)n2Cc2ccc(F)cc2)n(C)c1=O (stereo not shown) | -41.6 |
| Cc1cc(C)n2nnnc2n1 | 18.5 |
| CC(Sc1ncc(C(F)(F)F)cc1Cl)C(=O)NC(N)=O (stereo not shown) | 0.58 |
| COc1cccc(-c2nc3ccc(O)cc3c(=O)o2)c1 | 1.21 |
| O=C(C1=NN[C@@H]2C(=O)N(Cc3ccccc3)C(=O)[C@H]12)c1ccc(F)cc1 | 7.44 |
| CC1CCc2nn(CC(=O)Nc3ccc(F)cc3F)cc2C1 (stereo not shown) | -2.61 |
| CCCCNC(=S)Nc1ccc(Cl)cc1 | 3.01 |
| O=C1CC(N2CCN(C/C=C/c3ccccc3)CC2)C(=O)N1CCc1ccccc1 (stereo not shown) | -58.1 |
| O=C1c2ccc(Oc3ccc([N+](=O)[O-])cc3)cc2C(=O)N1CCCO | -60.8 |

| SMILES | hERG current change (%, negative = inhibition) at 10uM [%] |
| --- | --- |
| CCc1ccc(-c2cc(C)no2)cc1S(=O)(=O)N1CCN(c2ccc(C(C)=O)cc2)CC1 | -4.32 |
| Cc1ccc(N2C(=O)C(NC(=O)c3ccccc3)(C(F)(F)F)C3=C2CC(C)(C)CC3=O)cc1 (stereo not shown) | 7.2 |
| N#Cc1c(N)nc2c3c(sc(=N)c2c1N)NC(=O)CC3c1c(F)cccc1Cl (stereo not shown) | -15.7 |
| COCCn1c(C)cc2c(c1=O)C(c1ccco1)C(C#N)=C(N)O2 (stereo not shown) | 12.7 |
| C=CCOc1ccccc1/C=c1\sc2nc(-c3oc4ccccc4c3C)nn2c1=O | -8.15 |
| CN1/C(=C\C(=S)NC(=O)c2cccc(Br)c2)C(C)(C)c2ccccc21 | -7.85 |
| O=C(Nc1ccc(CN2CCOCC2)cc1)c1ccc(Br)cc1 | 3.54 |
| O=C(CN1CCOCC1)Nc1ccccc1Sc1ccccc1 | -31.3 |
| O=C(NCCc1cccc(Cl)c1)C1CCC(=O)N(Cc2ccc(Cl)cc2)C1 (stereo not shown) | -52.3 |
| Cc1nnc(NC(=O)CN2CCN(Cc3ccccc3Cl)CC2)s1 | 6.08 |
| O=C1c2cccc3cccc(c23)C(=O)N1CCCN1CCN(c2ccc(F)cc2)CC1 | -69.2 |
| CCCC(C)NC(=O)CN1C(=O)c2cccc3cccc1c23 (stereo not shown) | 1.42 |
| Cn1cc(C(=O)OCC(=O)NC2CCCC2)c2ccccc21 | 7.9 |
| COc1ccc(NC(=O)CN(C)C(=O)CSCC(=O)Nc2ccc(C)cc2)cc1 | -0.753 |
| Fc1ccccc1-c1nc(N2CCCCC2)c2ccccc2n1 | -1.61 |
| O=C(CN1C(=O)c2cccc3cccc(c23)C1=O)N1CCCCCC1 | 9.58 |
| CC(C)(C)C(=O)Nc1sc2c(c1C#N)CCCCC2 | 2.28 |
| CCOC(=O)C1(CCOC)CCN(Cc2ccc(COC)o2)CC1 | 32.9 |
| COCC(C)OC(=O)C(C#N)c1nc2ccccc2nc1N1CCN(Cc2ccccc2)CC1 (stereo not shown) | -31 |
| CCOc1cc(N2CCOCC2)c(OCC)cc1NC(=O)CN1C(=O)NC2(CCCCCCC2)C1=O | -63 |
| COc1cc(C(=O)Nc2ccc3c(c2)ncn3C(C)(C)C)cc(OC)c1OC | 9.04 |

| SMILES | hERG current change (%, negative = inhibition) at 10uM [%] |
| --- | --- |
| O=C(NCc1ccccc1)C1CCCN(S(=O)(=O)c2cccc3nonc23)C1 (stereo not shown) | 9.65 |
| O=[N+]([O-])c1ccc(-c2nn(-c3ccccc3)cc2/C=N/n2c(-c3ccncc3)n[nH]c2=S)cc1 | 19.4 |
| Cc1ccc(S(=O)(=O)N2CCC(=O)N(C(COCc3cccc(Cl)c3)C(C)C)CC2)cc1 (stereo not shown) | -35.2 |
| O=C(N/N=C/c1ccc([N+](=O)[O-])cc1)c1cccc2cc[nH]c12 | 12.4 |
| O=C(Nc1ccc(Br)cc1)C1CCN(C(=O)c2ccc(F)cc2)CC1 | -61.9 |
| COc1ccc(OCC(O)CN2CCc3ccccc3C2)cc1.Cl (stereo not shown) | -33.1 |
| Cc1nc2cc(NCc3nc4ccccc4n3Cc3ccccc3)ccc2n1C | -82 |
| O=C(NCCN1CCOCC1)c1ccc(Cl)c(S(=O)(=O)N2CCCCC2)c1 | -58.3 |
| O=C(Nc1nc2ccccc2[nH]1)c1ccc(Cl)c([N+](=O)[O-])c1 | 0.857 |
| CSCCCNC(=O)c1ccccc1OC1CCN(S(C)(=O)=O)CC1 | 1.38 |
| COc1cc(/C=C/C(=O)OCC(=O)Nc2ccc(C)cc2[N+](=O)[O-])ccc1O | -20.5 |
| CCn1c(=N)c(S(=O)(=O)c2ccc(F)cc2)cc2c(=O)n3ccccc3nc21 | -10.5 |
| C/C(=N/n1cnnc1)c1cccnc1 | -0.855 |
| C=CCC1Cc2c(Br)cccc2C(CC=C)N1 (stereo not shown) | -7.3 |
| O=C(NC1CC1)c1cc2c(s1)-c1ccccc1OC2 | 12.6 |
| O=C(CCCCCn1c(=S)[nH]c2ccc(N3CCOCC3)cc2c1=O)NCc1ccccc1Cl | 4.65 |
| Cc1ccc(NC(=S)N2CCN(C(=O)C3CCCO3)CC2)cc1 (stereo not shown) | 17.8 |
| O=C(Nc1ccccc1)C1CCCN(C(=O)c2ccc(F)cc2)C1 (stereo not shown) | -51.8 |
| CSc1ccc(CN(C)CC(=O)Nc2ccc(NC(C)=O)cc2)cc1 | -25.8 |
